# Measurements reported in PubChem BioAssay.
# “And” between values parts separate entries of the source, which are not always exact repeats. Identical values can stand only once. For some of these results: Entries with a potency or affinity are not part of this list. The source made the active and inactive calls. Unless noted, the rule behind the calls is not given here.
# Assays:
# [1] = blockers of polyQ-driven CASP3 activation – cell-based (AID 1583); conditions: polyglutamine-induced caspase-3 activation, cell assay; stronger effect = higher value;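 tested at 10 µM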
# [2] = yeast 75Q aggregation reduction – 75Q-TubU reporter (AID 1593); conditions: Yeast 75Q polyglutamine aggregation reporter
# [3] = restoration of touch response, mutant HTT neurons – whole organism, C. elegans mechanosensory neurons, N-terminal huntingtin (AID 1599); conditions: C. elegans polyQ-huntingtin mechanosensory neurons, stronger effect = higher value
# [4] = blockers of cytochrome c efflux from mitochondria – biochemical, purified mitochondria (AID 1603); conditions: stronger effect = lower value;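 note: mouse liver mitochondria challenged with calcium chloride; signal normalized to the plate average as 100%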
# [5] = polyglutamine aggregate formation blockers (AID 1604); conditions: polyglutamine-induced protein aggregation inhibition assay; stronger effect = higher value; tested at 2.5 µM
# [6] = glutamate transport activators, MN-1 cells, MN-1 cell line (AID 1612); conditions: MN-1 motor neuron cells, stronger effect = higher value;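 note: tested at 1 µM final; 0% = mean of DMSO vehicle wells on each plate; positive means more glutamate uptake than control and negative means less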
# [7] = 75Q-TubH aggregate inhibition, S. cerevisiae, yeast (AID 1616); conditions: S. cerevisiae 75Q-TubH polyglutamine aggregation suppression; stronger effect = higher value
# [8] = compounds altering viability of human ES cells (AID 493140); conditions: human embryonic stem cell survival screen; stronger effect = higher value;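 note: cells exposed to compounds for four days before counting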
# [9] = signal quenchers or enhancers, Cy5 substrate/SSB – biochemical, NIH Clinical Collection, E. coli SSB, artefact control for HCV NS3 helicase inhibitor project (AID 743268); conditions: Cy5-oligo bound E. coli SSB, fluorescence interference
# [10] = test system: Hepatitis C virus NS3 helicase; experiment: blockers of NS3h binding to DNA – biochemical, fluorescence polarization, NIH Clinical Collection, primary screen (AID 743270); conditions: NS3 helicase binding to Cy5-dT15 DNA, stronger effect = higher value, concentration not given here
# [11] = target: Single-stranded DNA-binding protein (Escherichia coli (strain K12)) (UniProt P0AGE0); experiment: SSB-ssDNA binding inhibitors – biochemical, fluorescence polarization, NIH Clinical Collection, counter-screen for HCV NS3 helicase inhibitor project (AID 743271; in the data active = inhibition above about 28%); conditions: E. coli SSB-DNA binding, stronger effect = higher value, concentration not given here
# [12] = compounds distorting NS3 helicase fluorescence signal – biochemical, NIH Clinical Collection, artefact control for HCV NS3 helicase inhibitor project (AID 743272); conditions: fluorescence interference counterscreen, HCV NS3 helicase assay; stronger effect = lower value;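 note: HCV NS3 helicase with a Cy5 labelled single stranded DNA probe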
# [13] = modulation of C. elegans fzo-1 (AID 1259413);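 note: fzo-1 mutant C. elegans worms in liquid wells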; conditions: C. elegans fzo-1 modulator screen, mean read-out; stronger effect = higher value
# [14] = blockers of cellular phospholipid synthesis – cell-based, LOPAC library, screen 4, primary screen (AID 1347384); conditions: animal cells, phospholipid biosynthesis inhibition screen; at 10 µM
# [15] = galactose survival enhancers in mitochondrial complex I cybrids – cell-based, galactose medium, ATP luminescence, primary screen (AID 1645843;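 active = z-score of at least 1.8 in each of two replicates, scored against plate mean and spread of sample wells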;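 note: positive z means more ATP and so rescue of galactose-driven cybrid death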); conditions: complex I mutant cybrid cells, 72 h, stronger effect = higher value
# [16] = test system: F380Y/beta1; experiment: BK channel mutant inhibitors and activators – cell-based, U2OS BacMam, thallium flux, beta subunits, selectivity assay, profiling panel (AID 1259406;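 active = thallium flux through the channel raised or lowered by more than 3 SD from vehicle-only wells, actives on both sides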;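 note: initial slope of Thallos dye fluorescence rise after thallium is added; log ratio against the mean of 0.3% DMSO vehicle wells on the same plate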); conditions: U2OS BacMam BK variants, at 30 µM
# [17] = test system: F380Y/beta4; experiment: as above; conditions: U2OS BacMam BK variants, at 30 µM
# [18] = test system: R275C/beta4; experiment: as above; conditions: U2OS BacMam BK variants, at 30 µM
# [19] = test system: R275C/Slo1WT/beta2; experiment: as above; conditions: U2OS BacMam BK variants, at 30 µM
# [20] = P. berghei load reduction in hepatocytes – cell-based, HepG2, luciferase luminescence, HepG2 viability, primary screen (AID 624349; in the data active = parasite load remaining mostly below about 12%, no sharp cut-off; inactive = mostly above about 10%;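 note: 100% = mean of DMSO negative control wells on the same plate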); conditions: P. berghei liver stage in HepG2, luciferase luminescence, concentration not given here; parasite load remaining: stronger effect = lower value; viability: measured here: HepG2 viability without parasites
structure (smiles),measurement,setting,value
CN(C)CCOC(C)(c1ccccc1)c1ccccn1 (stereo unspecified),inhibition,[1],9.79%
same,score,[2],1.23
same,rescue above control,[3],-5.3
same,cytochrome c release ratio,[4],0.7
same,inhibition of aggregation,[5],77%
same,glutamate uptake change,[6],7.08%
same,aggregation suppression score,[7],1.46
same,survival,[8],6.42 (inactive)
same,fluorescence ratio,[9],1.04 (inactive)
same,inhibition,[10],-0.4% (inactive)
same,inhibition,[11],-0.87% (inactive)
same,fluorescence ratio,[12],1.06 (inactive)
same,mean signal,[13],230 (inactive)
same,outcome,[14],inactive
same,z-score,[15],0.14 (inactive) and -0.05 (inactive) and 0.35 (inactive)
same,log fold change Tl+ flux,[16],-0.0273 (inactive)
same,log fold change Tl+ flux,[17],0.0181 (inactive)
same,log fold change Tl+ flux,[18],0.0164 (inactive)
same,log fold change Tl+ flux,[19],0.0279 (inactive)
NS(=O)(=O)c1cc2c(cc1C(F)(F)F)NC(Cc1ccccc1)NS2(=O)=O (stereo unspecified),inhibition,[1],23.3%
same,score,[2],1.25
same,rescue above control,[3],-3.69
same,cytochrome c release ratio,[4],1.06
same,inhibition of aggregation,[5],66.2%
same,glutamate uptake change,[6],10.7%
same,aggregation suppression score,[7],1.15
same,survival,[8],3.67 (inactive)
same,fluorescence ratio,[9],1.02 (inactive)
same,inhibition,[10],-0.45% (inactive)
same,inhibition,[11],1.05% (inactive)
same,fluorescence ratio,[12],0.99 (inactive)
same,mean signal,[13],239 (inactive)
same,z-score,[15],1.88 (inactive)
same,log fold change Tl+ flux,[16],-0.0798 (inactive)
same,log fold change Tl+ flux,[17],0.0179 (inactive)
same,log fold change Tl+ flux,[18],-0.00759 (inactive)
same,log fold change Tl+ flux,[19],-0.0386 (inactive)
NS(=O)(=O)c1cc2c(cc1C(F)(F)F)NCNS2(=O)=O,inhibition,[1],-8.77%
same,score,[2],1.38
same,rescue above control,[3],-10.8
same,cytochrome c release ratio,[4],0.95
same,inhibition of aggregation,[5],91.6%
same,glutamate uptake change,[6],-18.5%
same,aggregation suppression score,[7],1.31
same,survival,[8],23.1 (inactive)
same,fluorescence ratio,[9],1.02 (inactive)
same,inhibition,[10],-3.18% (inactive)
same,inhibition,[11],-0.48% (inactive)
same,fluorescence ratio,[12],0.93 (inactive)
same,mean signal,[13],224 (inactive)
same,z-score,[15],1.47 (inactive)
same,log fold change Tl+ flux,[16],0.0232 (inactive)
same,log fold change Tl+ flux,[17],0.0329 (inactive)
same,log fold change Tl+ flux,[18],0.0202 (inactive)
same,log fold change Tl+ flux,[19],0.0133 (inactive)
OCCN1CCN(CCCN2c3ccccc3Sc3ccc(Cl)cc32)CC1,inhibition,[1],-20.9%
same,score,[2],0.86
same,cytochrome c release ratio,[4],1.23
same,inhibition of aggregation,[5],49%
same,glutamate uptake change,[6],5.53%
same,aggregation suppression score,[7],0.889
same,survival,[8],1.67 (inactive)
same,fluorescence ratio,[9],1.01 (inactive)
same,inhibition,[10],-2.27% (inactive)
same,inhibition,[11],1.81% (inactive)
same,fluorescence ratio,[12],0.84 (inactive)
same,mean signal,[13],256 (inactive)
same,outcome,[14],inactive
same,z-score,[15],-1.29 (inactive) and -1.32 (inactive)
same,log fold change Tl+ flux,[16],0.097 (inactive)
same,log fold change Tl+ flux,[17],0.284 (active)
same,log fold change Tl+ flux,[18],0.17 (active)
same,log fold change Tl+ flux,[19],-0.0801 (inactive)
CSc1ccc2c(c1)N(CCC1CCCCN1C)c1ccccc1S2 (stereo unspecified),inhibition,[1],43.3%
same,score,[2],0.94
same,rescue above control,[3],0
same,cytochrome c release ratio,[4],0.4
same,inhibition of aggregation,[5],7.32%
same,glutamate uptake change,[6],-2.39%
same,aggregation suppression score,[7],0.91
same,survival,[8],2.08 (inactive)
same,fluorescence ratio,[9],1.05 (inactive)
same,inhibition,[10],-5% (inactive)
same,inhibition,[11],0.29% (inactive)
same,fluorescence ratio,[12],0.85 (inactive)
same,mean signal,[13],275 (inactive)
same,outcome,[14],inactive
same,z-score,[15],-1.38 (inactive) and -1.5 (inactive) and -2.41 (inactive)
same,log fold change Tl+ flux,[16],0.338 (active)
same,log fold change Tl+ flux,[17],0.259 (active)
same,log fold change Tl+ flux,[18],0.753 (active)
same,log fold change Tl+ flux,[19],-0.146 (active)
CC(N=C(NC#N)Nc1ccncc1)C(C)(C)C (stereo unspecified),survival,[8],59.8 (inactive)
same,fluorescence ratio,[9],0.97 (inactive)
same,inhibition,[10],-0.22% (inactive)
same,inhibition,[11],1.97% (inactive)
same,fluorescence ratio,[12],0.95 (inactive)
same,mean signal,[13],282 (inactive)
same,outcome,[14],inactive
same,z-score,[15],0.04 (inactive) and -0.155 (inactive) and 0.65 (inactive)
same,log fold change Tl+ flux,[16],0.0184 (inactive)
same,log fold change Tl+ flux,[17],0.00227 (inactive)
same,log fold change Tl+ flux,[18],-0.0193 (inactive)
same,log fold change Tl+ flux,[19],-0.0219 (inactive)
NCC(=O)CCC(=O)O,parasite load remaining,[20],63.7% (inactive) and 161% (inactive) and 53.4% (inactive)
same,viability,[20],95.6% and 83.2% and 165%
same,fluorescence ratio,[9],1.05 (inactive)
same,inhibition,[10],-2.27% (inactive)
same,inhibition,[11],-0.48% (inactive)
same,fluorescence ratio,[12],1.02 (inactive)
same,mean signal,[13],245 (inactive)
same,z-score,[15],0.925 (inactive)
same,log fold change Tl+ flux,[16],-0.00533 (inactive)
same,log fold change Tl+ flux,[17],0.0148 (inactive)
same,log fold change Tl+ flux,[18],-0.0959 (inactive)
same,log fold change Tl+ flux,[19],-0.117 (active)
CCN(CC)CCOC(=O)c1ccc(N)cc1,inhibition,[1],9.09%
same,score,[2],1.48
same,rescue above control,[3],-15
same,cytochrome c release ratio,[4],1.16
same,inhibition of aggregation,[5],23.9%
same,glutamate uptake change,[6],22.4%
same,aggregation suppression score,[7],1.46
same,survival,[8],15.7 (inactive)
same,fluorescence ratio,[9],1.06 (inactive)
same,inhibition,[10],-3.18% (inactive)
same,inhibition,[11],0.29% (inactive)
same,fluorescence ratio,[12],0.92 (inactive)
same,mean signal,[13],231 (inactive)
same,outcome,[14],inactive
same,z-score,[15],0.17 (inactive) and -0.015 (inactive)
same,log fold change Tl+ flux,[16],-0.0732 (inactive)
same,log fold change Tl+ flux,[17],0.0148 (inactive)
same,log fold change Tl+ flux,[18],-0.0586 (inactive)
same,log fold change Tl+ flux,[19],-0.013 (inactive)
Cc1nc2ccccn2c(=O)c1CCN1CCC(C(=O)c2ccc(F)cc2)CC1,survival,[8],8.08 (inactive)
same,fluorescence ratio,[9],0.95 (inactive)
same,inhibition,[10],5.94% (inactive)
same,inhibition,[11],3.75% (inactive)
same,fluorescence ratio,[12],0.93 (inactive)
same,mean signal,[13],234 (inactive)
same,outcome,[14],inactive
same,z-score,[15],-1.02 (inactive) and -0.645 (inactive)
same,log fold change Tl+ flux,[16],0.0396 (inactive)
same,log fold change Tl+ flux,[17],0.0319 (inactive)
same,log fold change Tl+ flux,[18],-0.0285 (inactive)
same,log fold change Tl+ flux,[19],0.00703 (inactive)
CN(C)CCCN1c2ccccc2Sc2ccc(Cl)cc21,inhibition,[1],1.97%
same,score,[2],0.97
same,rescue above control,[3],0
same,cytochrome c release ratio,[4],1.17
same,inhibition of aggregation,[5],35.3%
same,glutamate uptake change,[6],11.9%
same,aggregation suppression score,[7],1.25
same,survival,[8],3.17 (inactive)
same,fluorescence ratio,[9],1.03 (inactive)
same,inhibition,[10],-4.09% (inactive)
same,inhibition,[11],-1.24% (inactive)
same,fluorescence ratio,[12],0.91 (inactive)
same,mean signal,[13],252 (inactive)
same,outcome,[14],inactive
same,z-score,[15],-1.52 (inactive) and -1.29 (inactive) and -1.43 (inactive)
same,log fold change Tl+ flux,[16],-0.176 (active)
same,log fold change Tl+ flux,[17],0.171 (active)
same,log fold change Tl+ flux,[18],0.154 (active)
same,log fold change Tl+ flux,[19],-0.0668 (inactive)
